Results filed as inconclusive are left out. Active and inactive are the calls of the source. Unless noted, calls follow the shape of the dose curve; as a rule, active = well fitted curve in the direction sought with a large enough effect in the repeat runs; inconclusive = weak or mixed curves; inactive = no such curve, though single readings can be large; an effect the other way counts as inactive or inconclusive.
Key:
[1] = target: Retinoic acid receptor RXR-alpha (Homo sapiens) (UniProt P19793); assay: qHTS assay to identify small molecule agonists of the RXR signaling pathway (AID 1159527; calls by dose curve; also: nearly all actives have a fitted effect of over 35% in size)
Retinoic acid receptor RXR-alpha (Homo sapiens), sequence (P19793 whole entry, looked up): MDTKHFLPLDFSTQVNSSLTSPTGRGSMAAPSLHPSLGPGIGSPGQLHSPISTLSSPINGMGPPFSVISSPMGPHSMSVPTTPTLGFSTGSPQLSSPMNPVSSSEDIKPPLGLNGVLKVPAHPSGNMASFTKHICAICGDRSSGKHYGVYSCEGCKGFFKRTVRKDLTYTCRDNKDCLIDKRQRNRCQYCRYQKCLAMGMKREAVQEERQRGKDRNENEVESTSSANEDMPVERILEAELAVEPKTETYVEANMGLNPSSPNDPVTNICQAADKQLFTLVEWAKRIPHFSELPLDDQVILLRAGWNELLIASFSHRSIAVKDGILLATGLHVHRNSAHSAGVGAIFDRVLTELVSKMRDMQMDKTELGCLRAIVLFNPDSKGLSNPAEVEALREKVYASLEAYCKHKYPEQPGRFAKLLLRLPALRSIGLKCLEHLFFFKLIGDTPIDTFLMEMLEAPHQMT
Outline: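 Reporter activation is measured as beta-lactamase activity via FRET substrate cleavage (emission 460/530 nm) in HEK 293T cells expressing an RXR-alpha-driven bla construct, following 16 hr compound exposure at 37 C.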

[2] = qHTS assay to identify small molecule agonists of the RXR signaling pathway - cell viability counter screen (AID 1159529); also: series mostly up to about 77 µM; nearly all actives have a fitted effect of over 50% in size
Outline: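 Tox21 10K compounds were tested for cytotoxicity against GeneBLAzer RXR-alpha HEK 293T cells grown in 2% charcoal-stripped FBS. Exposure lasted 16 hr at 37 C, 5% CO2; viability read by CellTiter-Glo luminescence.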

[3] = qHTS assay to identify small molecule antagonists of the retinoid acid receptor (RAR) signaling pathway - cell viability counter screen (AID 1159551); also: nearly all actives have a fitted effect of over 35% in size
Outline: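 Measured by luminescent ATP detection, viability reflects C3RL4 cells treated 6 h at 37 C with test chemicals in the presence of 1 uM (final) retinol.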

[4] = qHTS assay to identify small molecule antagonists of the estrogen related receptor (ERR) signaling pathway - cell viability counter screen (AID 1224818);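 also: series mostly up to about 46 µM; viability measured after 17.5 h of compound exposure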
Outline: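 Compounds dissolved in DMSO were applied to ERR cells seeded at 2,000 per well 6 h earlier. Cell viability followed 17.5 h later via 30-min CellTiter-Fluor fluorescence.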

[5] = qHTS assay to identify small molecule antagonists of the retinoic acid receptor (RAR) signaling pathway (AID 1159552; also: nearly all actives have a fitted effect of over 50% in size)
Outline: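 Overnight-plated C3RL4 reporter cells get compound, then retinol to 1 uM final; plates sit 6 hr at 37 C, 5% CO2. A luciferase reagent is added and light output recorded after 30 min at room temperature.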

[6] = qHTS assay to identify small molecule agonists of the retinoic acid receptor (RAR) signaling pathway (AID 1159553)
Outline: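 6 hr compound exposure (DMSO vehicle) of overnight-plated C3RL4 RARE-luc cells at 37 C; luminescence quantified after 30 min RT with luciferase reagent.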

Measured: Potency

NC1=NCC2c3ccccc3Cc3ccccc3N12 (stereo unspecified)
inactive: [1] | [2] | [3] | [4]

O=C(O)c1cccc(Cl)c1Cl
inactive: [1] | [2] | [5] | [6]

Cc1nnc(SCC2=C(C(=O)O)N3C(=O)[C@@H](NC(=O)Cn4cnnn4)[C@H]3SC2)s1
inactive: all assays above

CCCCC(CC)COC(=O)COc1cc(Cl)c(Cl)cc1Cl (stereo unspecified)
not listed: [4]
inactive: all other assays above

O=C1CCCCC1C1CCCCC1 (stereo unspecified)
inactive: [1] | [2] | [5] | [6]

OCc1c2ccccc2cc2ccccc12
inactive: [1] | [2] | [5]

Source: PubChem BioAssay (Tox21)
